Anthrax LF inh2: inhibitors of Bacillus anthracis lethal factor protease; multiplex microsphere protease cleavage assay, LF; inhibition, % at 10 µM; 360,000 compounds, 0.12% hits; note: plate controls were buffer without enzyme for full effect and enzyme alone for no effect
MazEF act: MazEF (E. coli) toxin RNase activation. activation, % at 20 µM. FAM/BHQ RNA-DNA oligo cleavage fluorescence, 5 h. P0AE70. 350,000 compounds, 0.32% hits. AID 504720; in the data active = activation above about 50%
Target sequence (P0AE70 whole entry, looked up): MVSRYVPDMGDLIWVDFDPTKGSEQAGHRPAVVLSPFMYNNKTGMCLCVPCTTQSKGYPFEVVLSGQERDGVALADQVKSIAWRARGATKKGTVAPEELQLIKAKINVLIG
BoNT A protease: blocks Botulinum neurotoxin A light chain protease. multiplex microsphere protease substrate cleavage, flow cytometry. inhibition, % at 10 µM. 360,000 compounds, 0.17% hits; note: plate controls were buffer without enzyme for full effect and enzyme alone for no effect
PfHsp40 yeast: compounds rescuing yeast from Plasmodium falciparum HSP40 toxicity. S. cerevisiae expressing PfHsp40, growth rescue, ATP luminescence. AID 504582. 340,000 compounds, 0.68% hits. growth rescue, % at 12.5 µM; in the data active = growth rescue above about 28%, passing the limit was not always enough; inconclusive = no clear call, values can overlap the other calls;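 note: yeast W303a lacking pdr1 and pdr3 grown in galactose medium; growth measured after three days at 30 °C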
BoNT-F LC inh: inhibitors of Botulinum neurotoxin F light chain protease | Multiplex microsphere protease cleavage assay, flow cytometry | AID 588497 | inhibition, % at 10 µM | 360,000 compounds, 0.22% hits; in the data active = inhibition above about 35%, passing the limit was not always enough; inconclusive = no clear call, values can overlap the other calls; note: plate controls were buffer without enzyme for full effect and enzyme alone for no effect
Bead autofluor: flagged as autofluorescent in microsphere protease counterscreen | compound autofluorescence counterscreen, microsphere flow cytometry; hits give high values | fluorescence intensity (no concentration beside the values) | 360,000 compounds, 3.1% hits | AID 624483; in the data active = fluorescence intensity above about 16000; inconclusive = no clear call, values can overlap the other calls
Active calls of the source: *; ? = inconclusive; · = no result shown; ! = not confirmed by another sample. Most compounds without a hit are left out; they make up all but 4.3% or so of the library. Cut-off read from the data, not from the text of the source, unless noted: active = inhibition above about 30%; inconclusive = no clear call, values can overlap the other calls; inactive = below that.

SMILES | Anthrax LF inh2 | MazEF act | BoNT A protease | PfHsp40 yeast | BoNT-F LC inh | Bead autofluor
CCOC(=O)CSc1ccc2ccccc2n1 | 1.6 | -9.7 | 0.2 | 2.2 | 0.4 | 3897
Cc1cc(C)n2nc(CCc3ccccc3)nc2n1 | 0.0 | 5.8 | 0.5 | 1.0 | 3.1 | 23082*
COC(=O)C1=CN(Cc2ccccc2)C=C(C(=O)OC)C1c1ccc(O)c(OC)c1 | -7.2 | 3.6 | -3.8 | 1.3 | -16.3 | 3422
Cc1nn(-c2ccccc2)c(C)c1CNC(=O)c1ccc(S(=O)(=O)NCc2ccco2)cc1 | -3.7 | -1.4 | 0.2 | 0.1 | -1.9 | 3841
CC(=O)Nc1cccc(NC(=O)CSc2nc(=O)n(CCCN3CCOCC3)c3c2CCC3)c1 | 2.6 | 3.4 | ? | -0.5 | 12.2 | ?
Cc1cccc(C)c1NC(=O)C1(NC(=O)C2CCCN2C(=O)OC(C)(C)C)CCCCC1 (stereo not drawn) | 0.1 | 1.8 | 2.2 | -0.4 | 3.5 | 21811*
Cc1ccc(OC(C)C(=O)Nc2ccccc2C(=O)N2CCN(C)CC2)cc1 (stereo not drawn) | -3.1 | -8.2 | 1.7 | 1.1 | -10.8 | 5525
COc1cccc(Oc2cncnc2-c2ccc(OC)cc2O)c1 | -2.8 | 0.1 | 0.2 | 56.4* | 20.5 | 4332
O=C1C2=C(SCCS2)C(=O)N1c1ccccc1 | 0.1 | -29.0 | 4.5 | -0.9 | 7.2 | 19116*
COc1cc(/C=C2/SC(=S)N(CC(=O)NC(C)(C)C)C2=O)cc(OC)c1OC | 27.3 | -95.7 | 31.3* | 0.1 | 27.9 | 6534
CC(C)Nc1nc(NC(C)C)nc(C(N)=O)n1 | -0.3 | 6.0 | 0.0 | 0.4 | -3.5 | 16247*
CC(=NNC(=S)SCc1ccccc1)c1ccccn1 | 56.9* | 0.9 | 41.8* | 0.0 | 83.1* | 3593
CCOc1ccc(-c2cc(C(=O)N3CCN(C)CC3)c3ccccc3n2)cc1 | 1.2 | 0.9 | 1.6 | 0.9 | 1.2 | 23119*
CCCCCCCCCCn1c2c(c(=N)c3c1CCC3)CCC2 | -0.6 | -24.1 | -1.3 | 291.4* | 6.2 | 4232
CC1CN(C(=O)C(C)OC(=O)c2ccc3ncsc3c2)CC(C)O1 (stereo not drawn) | -4.3 | -1.8 | 0.1 | -0.4 | -2.1 | 2660
O=C(Nc1ccc(Cl)cc1)c1cccc(NC2=NC3CS(=O)(=O)CC3S2)c1 (stereo not drawn) | -6.1 | 2.5 | -1.2 | 0.3 | -14.7 | 4592
Cc1ccc(NC(=O)C(C)N2C(=O)c3ccccc3C2=O)c(C)c1 (stereo not drawn) | -14.4 | 1.2 | 2.8 | 1.1 | -28.6 | 3124
O=C1NC[C@@H](CCCCN2C[C@H](Cc3ccccc3)N(CC3CCCCC3)C(=O)C2=O)N(Cc2ccccc2)C1=O | 0.2 | · | 0.5 | · | -1.3 | 6119
CC(C)(C)C1(c2ccccc2)NC(=O)N(CC(=O)N2CCOCC2)C1=O (stereo not drawn) | -2.9 | 0.5 | ? | 0.1 | 2.3 | 19617*
O=C(/C=C/c1cccs1)Nc1nc(-c2ccccc2)cs1 | -3.7 | 8.7 | 0.9 | 8.6 | 1.5 | 22955*
O=C(c1ccccc1)N1CCN(C(=O)c2ccccc2)CC1 | -4.1 | 9.3 | -0.4 | 0.1 | -4.2 | 3075
O=C1/C(=C/c2ccc3c(c2)OCO3)SC(=S)N1CCC(=O)N(CCO)c1ccccc1 | 4.2 | 77.4* | 2.7 | · | 2.7 | 3658
CC(C)OC(=O)c1c(NC(=O)CCn2nnc3ccccc32)sc2c1CCCC2 | 1.2 | -11.0 | ? | 0.2 | -2.0 | 20341*
Cn1c(O)c(C=Nc2ccc(N3CCOCC3)cc2)c(=O)n(C)c1=S | 3.4 | -40.2 | 1.1 | 68.0* | 4.3 | 2833
Cc1cccc(S(=O)(=O)c2c(N)n(/N=C/c3ccccc3)c3nc4ccccc4nc23)c1 | -0.4 | -11.5 | -0.5 | 0.0 | -1.6 | 16348*
SMILES | Anthrax LF inh2 | MazEF act | BoNT A protease | PfHsp40 yeast | BoNT-F LC inh | Bead autofluor
Cc1cc(-c2nnc(SCC(=O)Nc3ccccc3Cl)n2C)no1 | -22.4 | 5.5 | -0.9 | -1.2 | ? | 2969
O=C(NCc1cccc(Cl)c1)c1ccc(N2CC3CC(C2)c2cccc(=O)n2C3)c(NC(=O)c2cccnc2)c1 (stereo not drawn) | 0.5 | -5.8 | 2.6 | -0.8 | 4.4 | 4771
COc1ccc(-c2ccc(SCC(=O)Nc3cc(C)on3)nn2)cc1OC | 1.1 | 11.2 | -4.2 | 1.2 | -8.2 | 25486*
Cc1cc(Br)ccc1S(=O)(=O)NCc1ccccc1 | -2.9 | 0.4 | -4.0 | 1.5 | ? | 6206
Cc1ccc(OCCN(C)C(=O)C2CCC(=O)N(CCCN3CCCC3=O)C2)cc1 (stereo not drawn) | 1.1 | 8.5 | 0.5 | 0.3 | -4.2 | 5754
CN(C)c1ccc(/C=C2\c3ccccc3C(=O)N2c2ccccc2)cn1 | -1.1 | -151.5 | 0.4 | · | 1.9 | 4288
C=CCNC(=O)CCCCCNS(=O)(=O)c1ccc(OC)cc1 | 1.9 | -1.3 | 1.6 | -0.7 | -0.8 | 23119*
Cc1cc(O)c(C=Nc2ccc(N3CCOCC3)cc2)c(C)c1Cl | -0.8 | 260.8* | -0.3 | -1.3 | 4.2 | 3871
CCN(CC(=O)Nc1c(F)cccc1F)C(=O)c1ccc(OCC(=O)N2CCOCC2)c(OC)c1 | 4.1 | 9.4 | 0.1 | 1.9 | -1.1 | ?
Cc1ccc(C(=O)O/N=C2\CC3CCC2(C)C3(C)C)cc1 (stereo not drawn) | -3.0 | -1.1 | ? | -0.7 | 1.3 | 21254*
COc1cccc(NC(=O)N(Cc2ccco2)C(C)c2cccs2)c1 (stereo not drawn) | -1.8 | -0.8 | -1.8 | 0.5 | -2.6 | 7701
O=C(C1CCC1)N1CCN(Cc2ccccc2)CC1 | 3.6 | 8.7 | -0.2 | 0.0 | -5.1 | 3280
CC(=O)n1cc(/C=N/NC(N)=S)c2ccccc21 | 2.1 | 0.3 | 0.3 | 0.5 | -4.0 | 2163
Nc1ccccc1O | 3.7 | -17.0 | 1.4 | 60.3* | 1.9 | 5643
COc1ccc(N(C)S(=O)(=O)c2cccc(C(=O)NCc3ccc(C)cc3)c2)cc1 | 3.2 | -0.1 | -1.2 | 2.0 | -4.9 | 8682
COc1ccccc1N1CCN(Cc2cccc(OC)c2O)CC1 | -6.4 | 1.2 | 7.1 | -1.2 | 7.8 | 21009*
CC(=O)OC1(C)CC(C)C(=O)C(C(O)CC2CC(=O)NC(=O)C2)C1 (stereo not drawn) | -7.1 | 6.2 | -0.3 | 11.9 | -2.2 | 5709
O=C(O)C1(Nc2ccc([N+](=O)[O-])cc2[N+](=O)[O-])CCCC1 | -5.3 | 6.8 | -0.4 | -1.7 | -1.9 | 3092
Cc1c(C(N)=O)c(-c2ccccc2)nn1-c1ccccc1 | 0.3 | 6.8 | -0.6 | -1.5 | -9.7 | 1965
CCCOc1ccc(C(=O)c2nc3c(n2O)CCCCC3)cc1 | 3.9 | 10.1 | 0.7 | 0.2 | -5.4 | 23225*
COCCCn1c(=O)/c(=C\c2ccccc2OC(C)C)s/c1=C(/C#N)C(=O)Nc1ccc(C(=O)O)cc1 | 1.1 | -53.9 | -0.2 | 0.6 | -1.7 | 4685
S=C(NCCCCNC(=S)NCc1ccccc1)NCc1ccccc1 | 2.2 | 4.9 | 0.8 | 0.1 | 12.2 | 4056
O=C(COC(=O)/C=C/c1cccs1)Nc1nc(-c2ccccc2)cs1 | 1.5 | -7.6 | -0.6 | 0.3 | -4.0 | 2571
CCOC(=O)c1cc2occc2n1Cc1ccc(F)cc1 | -5.1 | 4.1 | 0.1 | -0.3 | -0.4 | 2620

Screening data as filed in PubChem.
